Screens deposited in PubChem by National Center for Advancing Translational Sciences (NCATS).
Only some compounds are listed: those with a hit (about 16% of all), similar ones and a draw of the others.
DT40 TDP1 CPT: qHTS for Inhibitors of human tyrosyl-DNA phosphodiesterase 1 (TDP1): qHTS in cells in presence of CPT. chicken DT40 Tdp1-/-;hTDP1 cells + 20 nM CPT, ATP luminescence, 48 h. Potency, µM (series often up to 46.2 µM), for inactives: top-dose activity change, negative = growth inhibition, most hits filed as inhibitors. 12% of 420,000 active; note: potency is the fitted concentration of half-maximal effect; % is set by controls: 0 for no effect and ±100 for the full control effect; nearly all actives have a fitted effect of over 55% in size
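Cell growth measured by CellTiter-Glo luminescence after a minimum 48 h, 37 C compound exposure with 20 nM CPT in Tdp1-knockout DT40 cells stably expressing hTDP1, seeded 400/well; qHTS titration format.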
DT40 TDP1 no CPT: qHTS for Inhibitors of human tyrosyl-DNA phosphodiesterase 1 (TDP1): qHTS in cells in absence of CPT; DT40 Tdp1-/- hTDP1 cells, no CPT, ATP luminescence, 48 h; Potency, µM (highest dose often 46.2 µM), inactives show at the top dose activity change, negative = growth inhibition, most hits filed as inhibitors; 15% of 420,000 active; note: potency is the fitted concentration of half-maximal effect; % is set by controls: 0 for no effect and ±100 for the full control effect; nearly all actives have a fitted effect of over 55% in size
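Luminescent ATP content (CellTiter-Glo) served as the growth readout. Knockout chicken DT40 cells expressing human TDP1 were exposed to compounds without camptothecin for a minimum 48 hr at 37 °C.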
TDP1 inh: qHTS Assay for Inhibitors of Tyrosyl-DNA Phosphodiesterase (TDP1); Potency, µM (titrated, usually from 130 µM), without a hit: at the highest dose activity change, negative = inhibition, usual class: inhibitors; recombinant TDP1, AlphaScreen DNA substrate cleavage; 0.28% of 350,000 active; AID 485290, 2010; note: potency is the fitted concentration of half-maximal effect; % is set by controls: 0 for no effect and ±100 for the full control effect; nearly all actives have a fitted effect of over 40% in size
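Enzyme-compound mixtures sat 15 min at room temperature, followed by a 5 min reaction with 15 nM final substrate and 10 min with AlphaScreen beads. Recombinant human Tdp1 was used at 1 nM final.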
miR-21 reporter: qHTS Assay for Modulators of miRNAs and/orActivators of miR-21; HeLa miR-21 FLuc reporter, luciferase, 48 h; Potency, µM (highest dose often 38.3 µM), for the others: at the highest dose activity change, positive = activation, actives largely listed as activators; 340,000 tested, under 10 active;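 note: % of control where 0% means no effect; miR-21 action dims this reporter so a rising signal means less miR-21 action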
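HeLa cells stably expressing CMV-driven firefly luciferase with a downstream miR-21 binding sequence, endogenously expressing miR-21, were treated with titrations (up to about 40uM final) for 48 hours at 37 degree Celsius. Luciferase luminescence was read after lysis.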
uPA generation: qHTS for Inhibitors of Cell Surface uPA Generation; cell surface uPA generation assay, qHTS; Potency, µM (doses to about 38.3 µM), inactives show top-dose activity change, negative = inhibition, usual class: inhibitors; 0.31% of 330,000 active; AID 540303, 2011; active = well fitted inhibition curve with a large enough effect; inconclusive = small, poorly fitted or top-dose-only effect; inactive = no such curve, though single readings can be large or run the other way; tested in mouse RAW 264.7 cells; note: potency is the fitted concentration of half-maximal effect; % is set by controls: 0 for no effect and ±100 for the full control effect; nearly all actives have a fitted effect of over 55% in size
The depositor's hits bear a star; ? = inconclusive; . = no result given; [ ] = another dose, or the depositor's remark. Unless noted, calls come from the whole dose curve; as a rule, active = well fitted curve in the direction sought with a large enough effect; inconclusive = small, poorly fitted or top-dose-only effect, or another doubt; inactive = no such curve, though single readings can be large; an effect the other way counts as inactive or inconclusive.

SMILES	DT40 TDP1 CPT	DT40 TDP1 no CPT	TDP1 inh	miR-21 reporter	uPA generation
CCc1nnc2c(Nc3cccc(C(C)=O)c3)nc3ccccc3n12	?	?	0%	1%	.
COc1ccccc1C(CNC(=O)c1ccc(-c2ccccc2Cl)o1)N1CCCC1 (stereo unspecified)	23µM*	18µM*	.	.	2%
COc1ccc(OC)c(CNS(=O)(=O)c2c(C(=O)N3CCCCCC3)c(C)n(C)c2C)c1	?	?	5%	-6%	.
C=CCNC(=O)c1onc(CSc2cc(C)cc(C)c2)c1C(=O)NCC=C	?	18µM*	-5%	14%	-3%
O=C(CN1C(=O)NC2(CCc3ccccc32)C1=O)NCc1cccc(C(F)(F)F)c1 (stereo unspecified)	-1%	-21%	0%	.	-8%
CCN1C(=O)[C@H]2[C@H]3CN=C(SCc4ccc(C)cc4)N3[C@@](C)(C(=O)OC)[C@H]2C1=O	-14%	?	0%[56.1 µM]	.	21%
COc1ccc(CN2C[C@H](Cc3ccccc3)[C@@H](CC(=O)Nc3ccccc3)C2=O)cc1	22µM*	16µM*	.	18%	0%
Cc1ccc(S(=O)(=O)NCCC(=O)N2CCN(C/C=C/c3ccccc3)CC2)cc1	?	15µM*	1%	.	-12%
COc1ccc(CNC(=O)c2cc3sccc3n2Cc2ccc(C)cc2)cc1	-28%	-64%	4%	-27%	.
CC(C)CNc1ncnc2c1ncn2[C@H]1CN(Cc2ccncc2)C[C@@H](CO)O1	-25%	?	.	.	.
O=C(Nc1ccc2c(c1)OCCO2)C(C1CC1)n1c(=O)c(-c2ccco2)nc2ccccc21 (stereo unspecified)	1%	-18%	.	.	.
CC(=O)c1ccc(-c2ccc(C(=O)N(C)Cc3nc4ccccc4c(=O)[nH]3)o2)cc1	?	23µM*	5%	.	7%
Cc1ccc(C)c(S(=O)(=O)NCc2ccc(C(=O)N3CC(C)OC(C)C3)cc2)c1 (stereo unspecified)	-11%	-7%	2%	-11%	1%
C[C@H](Oc1ccccc1)C(=O)N[C@@H]1C(=O)N2[C@@H]1SC(C)(C)[C@@H]2C(=O)O	.	.	14%[21 µM]	.	.
O=c1[nH][nH]c2c1[C@H](C1CCCC1)O[C@H](CCc1ccccc1)C2	21µM*	18µM*	.	.	.
COc1ccc(C(=O)Nc2ccc(C(=O)c3ccccc3)cc2)cc1	-3%	-22%	.	.	4%
CC(=O)Nc1nc(C)c(-c2csc(Nc3ccccn3)n2)s1	10µM*	13µM*	-4%	-40%	-26%
CCC(=O)Nc1ccc(Br)cn1	-2%	-22%	-5%	0%	6%
Cc1ccc(CNCCCn2cnc3c(OCc4ccccc4)ncnc32)o1	?	?	.	.	11%
Cc1ccc(NC(=O)C(c2ccc(Cl)cc2Cl)N2CCCC2)cc1 (stereo unspecified)	23µM*	15µM*	3%	-6%	-2%
O=C(c1ccc(N2CN(C(=O)c3ccco3)c3nc4ccccc4nc32)cc1)N1CCOCC1	13µM*	23µM*	3%	-2%	-6%
CCC(C(=O)OCC(=O)Nc1ccc(C)c(S(=O)(=O)N2CCOCC2)c1)c1ccccc1 (stereo unspecified)	12µM*	?	0%	.	?
COc1cc(CN2CCN(S(=O)(=O)c3ccccc3)CC2)cc(OC)c1O	-14%	-7%	4%	1%	.
O=C(NCc1cccc(Cl)c1)c1c2c(nc3ccccc13)C(=O)N(C1CCCCC1)C2	15µM*	10µM*	7%	1%	.
COc1ccc(N(C)S(=O)(=O)c2cccc(C(=O)NC3CCCCCC3)c2)cc1	-29%	?	-1%	1%	8%
COC(=O)c1ccccc1NC(=O)Cn1cc(S(=O)(=O)Cc2ccccc2F)c2ccccc21	15µM*	21µM*	2%	-4%	.
Cn1ccnc1SCC(=O)c1ccc(F)cc1	1%	-7%	.	.	-1%
CC1(C2CC2)NC(=O)N(CC(=O)Nc2ccc(C(F)(F)F)cc2)C1=O (stereo unspecified)	-12%	-1%	-1%[56.1 µM]	.	?
